For 6 compounds, growth results are on record in the supplement of paper PMC9262897, “Low-cost anti-mycobacterial drug discovery using engineered E. coli” (Nature Communications, 2022).

Holding throughout (assay): growth (OD600 after 10 h); higher = more growth (less inhibition)
Test [1] relates to E. coli TESEC Alr+ wild-type control. The note with it: compound 0.1 mM; raw OD600 reference: median of DMSO wells 0.241, cell-free background 0.041. As to the method:
(§1)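 TESEC Mtb Alr E. coli, or the Alr+ wild-type control, in 384-well plates with Prestwick library compounds at 0.1 mM and 1% DMSO, across arabinose induction levels of 1E3 to 1E7 nM. Growth is read as OD600 after 10 h at 37 °C in triplicate biological replicates.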

Test [2] deals with E. coli TESEC Mtb Alr. The note with it: compound 0.1 mM. The method, then:
as §1

The test system of test [3] is E. coli TESEC Mtb Asd. The following applies: compound 0.1 mM. The method, then:
(§2)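 TESEC E. coli strains in which the native enzyme is deleted and replaced by arabinose-inducible Mtb Asd, DapB, CysH or TrpD, each grown in its selective medium. Strains were screened against the Prestwick library at 0.1 mM and 1% DMSO in 384-well format at low and high arabinose induction. Growth is read as OD600 after 10 h in triplicate.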

Test [4] has as its system E. coli TESEC Mtb Alr. The following applies: compound 0.1 mM. The method, then: (§3)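 TESEC Mtb Alr E. coli (ΔaraC ΔtolC ΔentC Δalr ΔdadX, arabinose-inducible Mtb Alr) or the Alr+ wild-type control strain, grown in defined M9-fructose medium without D-alanine in 96-well plates with Prestwick library compounds at 0.1 mM and 1% DMSO. Low Alr induction is 0.1 µM arabinose and high induction is 10 mM arabinose.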
This is another data set of the same source.

Test [5] deals with E. coli TESEC Mtb DapB. The note with it: compound 0.1 mM. As to the method: as §2
For test [6], the system named is E. coli TESEC Alr+ wild-type control. The note with it: compound 0.1 mM; raw OD600 reference: median of DMSO wells 0.49, cell-free background 0.052. As to the method: as §3
Setting [7] is: arabinose 1000 nM, raw OD600 reference: median of DMSO wells 0.294, cell-free background 0.041.
Setting [8] is: arabinose 10000 nM, raw OD600 reference: median of DMSO wells 0.264, cell-free background 0.041.
[9] abbreviates: arabinose 100000 nM, raw OD600 reference: median of DMSO wells 0.201, cell-free background 0.041.
Setting [10] is: arabinose 1000000 nM, raw OD600 reference: median of DMSO wells 0.193, cell-free background 0.041.
Setting [11] is: arabinose 10000000 nM, raw OD600 reference: median of DMSO wells 0.146, cell-free background 0.041.
Setting [12] is: arabinose induction (level): High, raw OD600 reference: median of DMSO wells 0.331, cell-free background 0.041.
[13] abbreviates: arabinose induction (level): Low, raw OD600 reference: median of DMSO wells 0.417, cell-free background 0.041.
Where [14] appears, read: arabinose 100 nM, raw OD600 reference: median of DMSO wells 0.413, cell-free background 0.052.
[15] abbreviates: arabinose 10000000 nM, raw OD600 reference: median of DMSO wells […], cell-free background 0.052.
Where [16] appears, read: arabinose induction (level): High, raw OD600 reference: median of DMSO wells […], cell-free background 0.041.
Where [17] appears, read: arabinose induction (level): Low, raw OD600 reference: median of DMSO wells 0.227, cell-free background 0.041.

Structures are written as SMILES. Where a name gives a salt, the structure may show the parent alone. ± gives the standard deviation of the averaged measurements.

Take `Cc1nc(=O)c2cc(CN(C)c3ccc(C(=O)N[C@@H](CCC(=O)O)C(=O)O)s3)ccc2[nH]1` [Raltitrexed]: the growth came out at 0.229 ± 0.012 in test [1]; 0.259 ± 0.0086 in test [2] (setting [7]); 0.358 ± 0.013 in test [2] (setting [8]); 0.171 ± 0.02 in test [2] (setting [9]); 0.173 ± 0.0097 in test [2] (setting [10]); 0.162 ± 0.0053 in test [2] (setting [11]). Further, the growth in test [3] (setting [12]) was determined as 0.269 ± 0.05; in test [3] (setting [13]), 0.4225 ± 0.0017; in test [4] (setting [14]) it was 0.409 ± 0.016; in test [4] (setting [15]) it was 0.322 ± 0.011.

Consider `CCCc1nn(C)c2c(=O)[nH]c(-c3cc(S(=O)(=O)N4CCN(C)CC4)ccc3OCC)nc12` [Sildenafil], for which the growth in test [1] came out at 0.201 ± 0.016; in test [3] (setting [12]), 0.233 ± 0.013; in test [3] (setting [13]), 0.399 ± 0.035; in test [5] (setting [16]), 0.199 ± 0.01; in test [5] (setting [17]), 0.27 ± 0.045; in test [6], 0.456 ± 0.045. Moreover, the values for the growth in test [4] (setting [14]) and in test [4] (setting [15]) were 0.406 ± 0.0068 and 0.2931 ± 0.0018, respectively.

Regarding `CCOC(=O)c1ccc(N)cc1` [Benzocaine], the growth came to 0.249 ± 0.0072 in test [1]; 0.469 ± 0.013 in test [3] (setting [12]); 0.453 ± 0.027 in test [3] (setting [13]); 0.212 ± 0.013 in test [5] (setting [16]); 0.24 ± 0.034 in test [5] (setting [17]); 0.432 ± 0.0086 in test [6]. Moreover, the figures for the growth in test [4] (setting [14]) and in test [4] (setting [15]) were 0.4093 ± 0.00068 and 0.323 ± 0.018, respectively.

With `C[C@]12C=CC(=O)C=C1CC[C@@H]1[C@@H]2C(=O)C[C@@]2(C)[C@H]1CC[C@]2(O)C(=O)CO` [Prednisone], the growth in test [1] came to 0.221 ± 0.01; in test [3] (setting [12]), 0.237 ± 0.029; in test [3] (setting [13]), 0.414 ± 0.042; in test [5] (setting [16]), 0.185 ± 0.0094; in test [5] (setting [17]), 0.267 ± 0.014; in test [6] it was 0.479 ± 0.044. The growth amounted to 0.412 ± 0.005 in test [4] (setting [14]) and 0.352 ± 0.019 in test [4] (setting [15]).

Take `CC(=O)O[C@]1(C(C)=O)CC[C@H]2[C@@H]3C=C(Cl)C4=CC(=O)[C@@H]5C[C@@H]5[C@]4(C)[C@H]3CC[C@@]21C` [Cyproterone acetate]: the growth in test [1] worked out at 0.1672 ± 0.001; in test [3] (setting [12]), 0.111 ± 0.041; in test [3] (setting [13]) it was 0.109 ± 0.0055; in test [5] (setting [16]), 0.135 ± 0.01; in test [5] (setting [17]), 0.131 ± 0.011; in test [6], 0.355 ± 0.17. Besides, the growth in test [4] (setting [14]) came out at 0.385 ± 0.035; in test [4] (setting [15]), 0.0934 ± 0.024.

For `CN[C@H](CC(C)C)C(=O)N[C@H]1C(=O)N[C@@H](CC(N)=O)C(=O)N[C@H]2C(=O)N[C@H]3C(=O)N[C@H](C(=O)N[C@H](C(=O)O)c4cc(O)cc(O)c4-c4cc3ccc4O)[C@H](O)c3ccc(c(Cl)c3)Oc3cc2cc(c3O[C@@H]2O[C@H](CO)[C@@H](O)[C@H](O)[C@H]2O[C@H]2C[C@](C)(N)[C@H](O)[C@H](C)O2)Oc2ccc(cc2Cl)[C@H]1O` [Vancomycin hydrochloride], the growth in test [1] amounted to 0.0502 ± 0.0016; in test [2] (setting [7]), 0.084 ± 0.073; in test [2] (setting [8]) it was 0.03873 ± 0.00032; in test [2] (setting [9]), 0.0413 ± 0.0026; in test [2] (setting [10]) it was 0.0388 ± 0.00044; in test [2] (setting [11]), 0.0471 ± 0.0044. In addition, the growth in test [3] (setting [12]) amounted to 0.0662 ± 0.0062; in test [3] (setting [13]) it was 0.0563 ± 0.011; in test [4] (setting [14]) it was 0.217 ± 0.15; in test [4] (setting [15]), 0.0507 ± 0.00062.
